About 83,000 compounds went through this panel and 20% of them were active in at least one assay; those are over-represented in the sample as a whole.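 For each line, cells grew in 96-well plates with the test compound present at a single concentration for 48 hours.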 A number with no mark means an inactive call. Activity calls are given as the source filed them.
Test system: SNB-75 CNS
Assay: NCI-60 one-dose screen, 48 h (100 = growth as untreated, 0 = no growth, -100 = all killed)
Conditions: 10 µM unless noted
Procedure: Growth inhibition of the SNB-75 human tumor cell line is measured as a screen for anti-cancer activity. Cells are grown in 96 well plates and exposed to the test compound for 48 hours. Compounds are tested at a single concentration, which is 10^-5 M for most compounds. The reported endpoint is percent growth (GI% or GIPRCNT), where numbers from 0 - 100% represent growth inhibition, and numbers from -100% - 0 represent cell death. For example, a value of 40 represents 60% growth inhibition. A value of 0 means no net growth occurred over the course of the experiment. A value of -40 indicates 40% of cells at the beginning of the experiment died by the end of the experiment. A value of -100 means all cells are dead at the end of the experiment.
NCI-60 Human Tumor Cell Lines Screen was performed using the standard one-dose NCI protocol, which is described in more detail at https://dtp.cancer.gov/discovery_development/nci-60/default.htm.
Compounds with GIPRCNT values below 10 were considered active. Activity score was based on GIPRCNT using the following formula: […]
Score is 0 for GIPRCNT values of 100 or above, 50 for GIPRCNT values of 0, and 100 for GIPRCNT values of -100.

| Structure (SMILES) | growth |
| --- | --- |
| CSc1nc(N)c2c(n1)NC(c1ccccc1)C1CCc3ccccc3C1=N2 (stereo not given) | 84% |
| FC(F)(F)c1cccc(-c2nnn(Cc3cc(-c4cccc(Cl)c4)no3)n2)c1 | 88.9% |
| C(CCCSC1=NCCN1)CCSC1=NCCN1 | 91.4% |
| O=S(=O)(Nc1ccc(Br)cc1)c1ccc(-c2cnc(C3CC3)o2)cc1 | -6.53% (active) |
| O=C1NCCS(=O)(=O)/C1=C\C=C\c1cccc(C(F)(F)F)c1 | 71.2% |
| O=C(OCC(O)C(=O)NC12CC3CC(CC(C3)C1)C2)c1cccc(Br)c1 (stereo not given) | 98.5% |
| CC(C)=CC(=O)C1C(=O)c2ccccc2C1=O | 90% |
| O=C(CSc1nnc(-c2ccc(Cl)c(Cl)c2)n1-c1ccccc1)Nc1ccc(C(=O)/C=C/c2ccc(Cl)cc2)cc1 | 69.9% |
| COc1cccc(-c2nn(-c3ccccc3)cc2-c2ccnc(-c3cccnc3)c2)c1 | 93% |
| Cc1ccc(-c2nc(C#N)c(S(=O)(=O)n3nc(C)cc3N)o2)cc1 | 97.6% |
| N#C/C(Sc1nc2sc3c(c2c(=O)n1Cc1ccccc1)CCCC3)=C1/SC=C(c2ccc(Cl)cc2)N1c1ccccc1 | 71.2% |
| O=c1c(/C=C/c2c(O)ccc3ccccc23)nnc2sc(-c3cccc([N+](=O)[O-])c3)nn12 | 51.7% |
| COc1nc2ccccc2cc1/C=C1/C=C(c2ccccc2)NC1=O | 28.8% |
| CC(C)n1cc(C2=C(c3cccc4ccccc34)C(=O)NC2=O)c2cc(Br)ccc21 | 38.6% |
| CNC1=C(Br)C(=O)c2c(C(=O)OC)c(C)nc(C)c2C1=O | 139% |
| COC(=O)CNC(=O)c1ccc(NC(=O)c2[nH]c(C)c(Cl)c2Cl)c(O[C@H]2CCNC2)c1 | 94.8% |
| COc1ccc(CNc2c3ccccc3nc3ccccc23)cc1OC | 24.8% |
| Cc1cc(=O)oc2cc(Oc3nc(-c4ccccc4)cn4c(-c5ccccc5)cnc34)ccc12 | -1.39% (active) |
| CC/C(=C(/c1ccc(Cl)cc1)c1ccc(OCCCN(C)C)cc1)c1ccc(OC)cc1 | 81% |
| O=C(Nc1cccc2c1C(=O)c1cccc(NC(=O)c3ccc(C(=O)Nc4cccc5c4C(=O)c4cccc(NC(=O)c6ccccc6)c4C5=O)cc3)c1C2=O)c1ccccc1 | 89.7% |

| Structure (SMILES) | growth |
| --- | --- |
| O=C(Nc1ccc2c(c1)-c1ccccc1C2)C1CC(=O)N(c2ccc3c(c2)OCO3)C1 (stereo not given) | -2.42% [50 µM] (active) |
| O=C(/C=C/c1ccco1)c1ccc(Nc2ccnc3cc(Cl)ccc23)cc1 | 105% |
| Cc1ccc(Nc2oc(-c3ccccc3)nc2[P+](c2ccccc2)(c2ccccc2)c2ccccc2)cc1 | -2.21% (active) |
| N#C/C(=C\c1cccc2cnccc12)N1N=NC2C=CC=CC21 (stereo not given) | 7.27% (active) |
| O=c1c(Cc2ccc(F)cc2)cc(-c2ccccc2)nn1C/C(=N/O)c1ccccc1 | 57.8% |
| CCOC(=O)c1ccc2c(c1)c1c(C)c3cnccc3c(C)c1n2C | -45% (active) |
| C/C(=C(\c1ccc(OCCCN(C)C)cc1)c1ccc(OC(=O)Cc2ccccc2)cc1)c1ccc(Cl)cc1 | 77.3% |
| CCOC(=O)c1c(C)c2c(n1Cc1ccccc1)CSc1cc(C#N)c(=O)[nH]c1-2 | 25.4% [100 µM] |
| CCN1C(=O)N(CC)C2C1NN=c1s/c(=C\c3ccccc3)c(=O)n12 (stereo not given) | 20.8% |
| COc1ccc(N/N=C/c2ccc3c(c2)Sc2ccccc2N3C)cc1 | 73.5% |
| C#C[C@]1(O)CC[C@H]2[C@@H]3CC=C4c5sc(-c6ccccc6)nc5CC[C@]4(C)[C@H]3CC[C@@]21C | 63.6% |
| C=C(c1ccc(C(=O)O)c(F)c1)c1cc2c(cc1C)C(C)(C)C=CC2(C)C | 89.9% |
| COc1ccc(-c2cc(-c3ccc(Cl)cc3)c(C#N)c(=O)n2CCCCC(=O)NO)cc1 | 76.7% |
| CCOC(=O)/C=C1\S/C(=N\Nc2cc(=O)[nH]c3ccc(OC)cc23)N(c2ccccc2)C1=O | 91.1% |
| CO[C@]12C=C/C(=C(/C(=O)OCc3cccnc3)C(=O)CCCCCCCC[C@]3(OC)C=C/C(=C(/C(=O)OCc4cccnc4)C(=O)CCCCCCCC1)O3)O2 | -79.6% (active) |
| CN1CCN(CCCNC(=O)c2c3c(n4ccccc24)C(=O)c2ncccc2C3=O)CC1 | -4.64% (active) |
| O=C(c1ccc(F)cc1)C1CCN(CCn2c(=O)[nH]c3ccccc3c2=O)CC1 | 92.6% |
| Nc1ccc(N)c2c1C(=O)c1cccc([N+](=O)[O-])c1C2=O | 22.6% |
| CC(=O)OCC(=O)O[C@@H]1C[C@]2(C(C)C)O[C@@]1(C)[C@@H]1CC[C@@H](C)[C@H]1[C@@H]2OC(=O)/C=C/c1ccccc1 | 62.3% |
| Cc1ccc(-c2nn(CC(=O)N3CCOCC3)c(N)c2C#N)cc1 | 89.4% |
